Compound activity: PubChem, NMMLSC
Compounds with a hit are over-represented: about 1.2% of the library has one in this group of screens.
RGS16-Gao = modulators of RGS16 binding to Galphao, primary screen, biochemical, human proteins, multiplexed bead flow cytometry; Regulator of G-protein signaling 16 (Homo sapiens) + Guanine nucleotide-binding protein …; bead-based flow cytometry RGS16-Galphao binding, fluorescence; actives lie on both sides; binding response (% of control), % at 10 µM; 220,000 compounds, 0.38% hits; AID 1441, 2008;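 also: Galphao activated by GDP with aluminum fluoride before binding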
Avidin fluor = green autofluorescence of compounds with avidin beads – biophysical, 488/530 nm, flow cytometry, artefact control, profiling panel; compound fluorescence 488/530 nm; hits give high values; fluorescence (KMESF) at 10 µM; 220,000 compounds, 0.38% hits; in the data active = fluorescence above about 47
RGS8-Gao reg = RGS8-Galphao binding modulators, primary screen, biochemical, multiplexed bead flow cytometry; actives lie on both sides; Guanine nucleotide-binding protein G(o) subunit alpha (Homo sapiens), P09471; 220,000 compounds, 0.34% hits; response (percent of control binding), % at 10 µM; AID 1423, 2008; in the data active = response below about 60% or above about 140%; inactive = in between;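 also: Galphao activated as the GDP aluminium fluoride complex binding bead-coupled RGS8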
Target sequence (P09471 whole entry, looked up): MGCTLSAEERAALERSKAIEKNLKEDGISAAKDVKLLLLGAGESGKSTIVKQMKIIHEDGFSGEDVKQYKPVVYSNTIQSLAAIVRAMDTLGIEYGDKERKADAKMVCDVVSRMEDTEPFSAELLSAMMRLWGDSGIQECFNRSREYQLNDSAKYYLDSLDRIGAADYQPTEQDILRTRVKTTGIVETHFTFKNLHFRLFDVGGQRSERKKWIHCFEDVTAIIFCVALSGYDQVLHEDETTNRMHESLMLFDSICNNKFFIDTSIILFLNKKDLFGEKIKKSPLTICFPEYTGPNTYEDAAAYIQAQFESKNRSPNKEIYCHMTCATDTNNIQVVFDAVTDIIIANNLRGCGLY
GSH bead fluor = compound fluorescence on glutathione beads, profiling panel, artefact control, biophysical, 488/530 nm, flow cytometry; 190,000 compounds, 0.25% hits; GSH beads flow cytometry, compound fluorescence 488/530 nm; hits give high values; fluorescence (KMESF) at 10 µM; AID 1776, 2009; in the data active = fluorescence above about 89;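 also: glutathione beads carrying GST-tagged Bcl family fusion proteins plus one bare bead set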
RGS4-Gao reg = modulators of RGS4 binding to Galphao, primary screen, biochemical, multiplexed bead flow cytometry; AID 1415, 2008; actives lie on both sides; Guanine nucleotide-binding protein G(o) subunit alpha (Homo sapiens), P09471; binding response (% of control), % at 10 µM; 220,000 compounds, 0.33% hits; in the data active = binding response below about 49% or above about 150%; inactive = in between;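 also: fluorescent Galphao activated with aluminum fluoride binding bead-coupled RGS4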
RGS7-Gao reg = RGS7-Galphao binding modulators, primary screen, biochemical, multiplexed bead flow cytometry | Guanine nucleotide-binding protein G(o) subunit alpha (Homo sapiens), P09471 | actives lie on both sides | binding response (% of control), % at 10 µM | 220,000 compounds, 0.35% hits | AID 1439, 2008; in the data active = binding response below about 49% or above about 150%; inconclusive = no clear call, values can overlap the other calls; inactive = in between;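 also: fluorescent Galphao held in activated GDP-AlF4 state binding bead-coupled RGS7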
RGS-Gao = modulators of RGS–Galpha-o binding, primary screen, biochemical, multiplexed beads, flow cytometry, RGS4/7/8/16/19. RGS4–Galpha-o binding response, % at 10 µM. shares compounds with RGS16-Gao. AID 1504, 2009. 1,600 compounds, 99% hits. multiplexed bead flow cytometry;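 also: fluorescently labeled Galpha-o bound to GDP with aluminium fluoride binding biotinylated RGS beads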
Biotin-avidin = disruption of biotin probe capture by avidin, counter-screen for RGS protein interaction modulators, biochemical, flow cytometry, bead-based | shares compounds with RGS16-Gao | streptavidin beads, fluorescein-biotin binding | inhibition, % at 10 µM | 1,700 tested, under 10 active;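 active = inhibition above 50%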;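 also: median green fluorescence of gated singlet beads compared with DMSO control wells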
RGS8-Gao single = RGS8-Galphao binding modulators, confirmation, biochemical, multiplexed bead flow cytometry, single concentration. bead-based flow cytometry RGS8-Galphao binding, fluorescence; actives lie on both sides. binding response (% of control), % at 10 µM. shares compounds with RGS16-Gao. 1,700 compounds, 3% hits; in the data active = binding response below about 72% or above about 130%; inactive = in between;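 also: Galphao activated as GDP AlF4 complex before binding bead RGS8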
RGS7-Gao confirm = RGS7-Galphao binding modulators, confirmation, biochemical, multiplexed bead flow cytometry, single concentration. bead-based flow cytometry RGS7-Galphao binding; actives lie on both sides. 1,700 compounds, 7.8% hits. response (percent of control binding), % at 10 µM. shares compounds with RGS16-Gao; in the data active = response below about 75% or above about 130%; inactive = in between;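 also: fluorescent Galphao activated with GDP and aluminum fluoride binding bead-coupled RGS7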
RGS16-Gao single = modulators of RGS16-Galphao protein binding, confirmation, biochemical, single concentration, multiplexed bead flow cytometry; shares compounds with RGS16-Gao; bead-based flow cytometry; actives lie on both sides; response (% of control binding), % at 10 µM; 1,700 compounds, 4% hits; AID 1838, 2009; in the data active = response below about 74% or above about 130%; inactive = in between;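 also: Galphao activated as the GDP aluminium fluoride complex binding bead-coupled RGS16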
RGS4-Gao confirm = modulators of RGS4-Galphao protein binding, confirmation, biochemical, single concentration, multiplexed bead flow cytometry | actives lie on both sides | shares compounds with RGS16-Gao | binding response (% of control), % at 10 µM | 1,700 compounds, 4% hits; in the data active = binding response below about 74% or above about 130%; inactive = in between
RGS19-Gao conf = regulators of RGS19-Galphao binding, confirmation, biochemical, single point, multiplexed bead flow cytometry; shares compounds with RGS16-Gao; bead-based flow cytometry RGS19-Galphao binding; actives lie on both sides; response (percent of control binding), % at 10 µM; 1,700 compounds, 5% hits; in the data active = response below about 50% or above about 160%; inactive = in between
Each line names hits and unclear results; the compound was inactive in the other large screens (follow-up assays come after a bar, where shown); [ ] = another dose, or the depositor's remark. Unless noted, no rule for the calls is given here.

Cc1cccc(NC(=O)c2sc3nc(-c4ccccc4)cn3c2C)n1	none
Cc1ccc(N(CC(O)Cn2nc(C)cc2C)S(=O)(=O)c2ccc3ccccc3c2)cc1 (stereo not drawn)	none
CCc1nnc(NC(=O)c2ccncc2)s1	none
CN1C(=O)/C(=C/c2ccccc2OCc2cccc(F)c2)N(C)C1=S	none (no result: RGS16-Gao, Avidin fluor, RGS8-Gao reg, RGS4-Gao reg, RGS7-Gao reg) | Biotin-avidin inactive | RGS8-Gao single inactive | RGS7-Gao confirm inactive | RGS16-Gao single inactive | RGS4-Gao confirm inactive | RGS19-Gao conf inactive
Cc1c(N=Nc2c(-c3ccc([N+](=O)[O-])cc3)[nH]n(C(N)=S)c2=O)cccc1[N+](=O)[O-]	none
CCOC(=O)c1ccc(NC(=O)C(=O)NCC2(c3ccc(OC)cc3)CCOCC2)cc1	RGS7-Gao reg inconclusive (no result: GSH bead fluor)
O=C(CCc1nc2ccccc2c(=O)[nH]1)Nc1ccc(Cl)c(Cl)c1	RGS16-Gao 9.1 | RGS-Gao 86 | Biotin-avidin inactive | RGS8-Gao single inactive | RGS7-Gao confirm inactive | RGS16-Gao single inactive | RGS4-Gao confirm inactive | RGS19-Gao conf inactive
CSc1nc2ncc(C(=O)O)c(N)n2n1	none
CCOC(=O)c1ccc[n+](CC(=O)c2ccc(OC)cc2)c1	none
CCC(CO)NCCNC(CC)CO (stereo not drawn)	RGS4-Gao reg 27 | Biotin-avidin inactive | RGS8-Gao single inactive | RGS7-Gao confirm inactive | RGS16-Gao single inactive | RGS4-Gao confirm inactive | RGS19-Gao conf inactive
O=C(NC1=NCCS1)c1ccc(Cl)c(S(=O)(=O)N2CCOCC2)c1	none
CCOC(=O)CNNC(=O)Nc1ccc(Cl)c(Cl)c1	RGS16-Gao 326[activator], RGS8-Gao reg 153[activator] | RGS-Gao 123 | Biotin-avidin inactive | RGS8-Gao single inactive | RGS7-Gao confirm inactive | RGS16-Gao single inactive | RGS4-Gao confirm inactive | RGS19-Gao conf inactive
